Results filed as inconclusive are left out. Activity calls are given as the source filed them. Unless noted, the call rests on the fitted dose curve; in most records, active means well fitted curve in the direction sought with a large enough effect; inconclusive means small, poorly fitted or top-dose-only effect, or another doubt; inactive means no such curve, though single readings can be large; an effect the other way counts as inactive or inconclusive.
Assays:
[1] = molecular target: ATP-dependent 6-phosphofructokinase (Trypanosoma brucei brucei) (UniProt O15648); test: qHTS Assay to Find Inhibitors of T. brucei phosphofructokinase: hit validation (AID 492961);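 further: luminescence reports ADP formed as PFK phosphorylates fructose-6-phosphate with ATP; on the % scale 0 is the no-effect control and ±100 the full control effect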
ATP-dependent 6-phosphofructokinase (Trypanosoma brucei brucei), sequence (O15648 whole entry, looked up): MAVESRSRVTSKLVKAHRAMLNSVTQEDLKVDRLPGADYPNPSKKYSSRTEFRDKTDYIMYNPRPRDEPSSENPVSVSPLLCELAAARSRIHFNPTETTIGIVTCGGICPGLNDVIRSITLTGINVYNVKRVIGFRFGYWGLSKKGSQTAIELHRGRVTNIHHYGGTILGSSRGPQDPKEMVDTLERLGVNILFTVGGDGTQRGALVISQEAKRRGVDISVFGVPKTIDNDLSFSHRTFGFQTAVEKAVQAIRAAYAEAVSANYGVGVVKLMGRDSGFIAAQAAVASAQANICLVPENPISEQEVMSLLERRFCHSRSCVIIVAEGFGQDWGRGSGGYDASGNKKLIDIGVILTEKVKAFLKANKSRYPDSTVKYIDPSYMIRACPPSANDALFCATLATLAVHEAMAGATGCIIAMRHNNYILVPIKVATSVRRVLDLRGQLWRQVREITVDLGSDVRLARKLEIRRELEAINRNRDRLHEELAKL
In short: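 Reaction: 0.1 M triethanolamine pH 8.0, 5 mM MgCl2, F6P 0.5 mM, ATP 0.1 mM, PFK 1.25 nM, 45 min RT. Read-out: ADP-Glo luminescence. Analysis: concentration-response fits, classed by r2 and efficacy.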

[2] = molecular target: Ubiquitin carboxyl-terminal hydrolase 1 (Homo sapiens) (UniProt O94782); test: Inhibitors of USP1/UAF1: Pilot qHTS (AID 504865);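 further: rhodamine fluorescence freed from ubiquitin-rhodamine substrate followed over time; top concentration of the series differs between compounds; on the % scale 0 is the no-effect control and ±100 the full control effect; nearly all actives have a fitted effect of over 35% in size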
Ubiquitin carboxyl-terminal hydrolase 1 (Homo sapiens), sequence (O94782 whole entry, looked up): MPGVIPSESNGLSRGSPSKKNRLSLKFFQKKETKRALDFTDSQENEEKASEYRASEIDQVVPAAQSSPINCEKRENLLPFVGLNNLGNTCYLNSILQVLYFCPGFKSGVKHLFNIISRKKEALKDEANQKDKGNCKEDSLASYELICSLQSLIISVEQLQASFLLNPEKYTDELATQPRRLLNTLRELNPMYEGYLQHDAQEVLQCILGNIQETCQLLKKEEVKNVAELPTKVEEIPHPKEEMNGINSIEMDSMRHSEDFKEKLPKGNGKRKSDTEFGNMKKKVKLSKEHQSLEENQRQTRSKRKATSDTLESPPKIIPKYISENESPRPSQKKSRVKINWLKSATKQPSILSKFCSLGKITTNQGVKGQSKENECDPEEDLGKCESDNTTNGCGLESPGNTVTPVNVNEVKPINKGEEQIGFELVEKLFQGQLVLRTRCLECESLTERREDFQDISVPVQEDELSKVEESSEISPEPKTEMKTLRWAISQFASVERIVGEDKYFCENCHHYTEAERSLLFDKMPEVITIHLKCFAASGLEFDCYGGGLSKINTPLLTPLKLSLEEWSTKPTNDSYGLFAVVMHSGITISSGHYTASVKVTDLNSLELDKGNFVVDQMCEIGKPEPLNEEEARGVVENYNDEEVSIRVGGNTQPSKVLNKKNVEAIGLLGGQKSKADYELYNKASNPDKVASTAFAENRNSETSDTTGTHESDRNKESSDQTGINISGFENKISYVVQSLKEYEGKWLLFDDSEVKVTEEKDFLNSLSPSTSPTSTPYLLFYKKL
In short: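 Kinetic fluorescence assay: 1nM USP1/UAF1, 15 min compound preincubation, then 150nM Ub-Rho; 480/540 nm.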

[3] = S16 Schwann cell PMP22 intronic element firefly luciferase assay (AID 624032);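 further: plate controls were DMSO for no effect and PTC124 positive control mean for full effect; nearly all actives have a fitted effect of over 30% in size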
In short: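 Rat S16 Schwann cells stably carrying a PMP22 intronic element-driven Fluc reporter were seeded overnight, then exposed to compounds for 24 h at 37 °C. Luminescence was normalized to PTC124 (positive control) and DMSO (0% activity).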

[4] = S16 Schwann cell PMP22 intronic element beta-lactamase assay (AID 624044; calls by dose curve;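 further: 0% = DMSO and -100% = potassium clavulanate positive control; nearly all actives have a fitted effect of over 15% in size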); details: S16 rat Schwann cells, PMP22 element beta-lactamase FRET, 24 h; ratio activity, negative = inhibition: at 38.3 µM (top of the series)
In short: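 Rat S16 Schwann cells with beta-Lac driven by a PMP22 intronic element, compound-treated 24 h at 37 °C. LiveBLAzer FRET B/G read: 460 nm normalized to potassium clavulanate vs DMSO; 535 nm FRET as viability; concentration-effect curves classified.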

[5] = qHTS profiling for inhibitors of Plasmodium falciparum proliferation (AID 504749); further: nearly all actives have a fitted effect of over 60% in size; further: potency means the concentration at half of the fitted maximal effect;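 on activity, negative = inhibition: 0% = DMSO vehicle and full inhibition = artemisinin control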; details: P. falciparum in erythrocytes, SYBR Green DNA, 72 h; at 28.7 µM (top of the series); parasite line B
In short: (§1)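 P. falciparum-infected erythrocytes (0.3% parasitemia, 2.5% hematocrit final) were exposed to compounds for 72 h at 37 C in 5% CO2, then lysed with SYBR Green buffer overnight at room temperature; parasite DNA fluorescence was normalized to artemisinin and DMSO controls.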

3D7 = test: as above; details: P. falciparum in erythrocytes, SYBR Green DNA, 72 h; series mostly up to 28.7 µM
In short: as §1

7G8 = test: as above; details: P. falciparum in erythrocytes, SYBR Green DNA, 72 h; series mostly up to 28.7 µM
In short: as §1

AA1029 = test: as above; details: P. falciparum in erythrocytes, SYBR Green DNA, 72 h; series mostly up to 28.7 µM
In short: as §1

CP191 = test: as above; details: P. falciparum in erythrocytes, SYBR Green DNA, 72 h; series mostly up to 28.7 µM
In short: as §1

CP237 = test: as above; details: P. falciparum in erythrocytes, SYBR Green DNA, 72 h; series mostly up to 28.7 µM
In short: as §1

CP238 = test: as above; details: P. falciparum in erythrocytes, SYBR Green DNA, 72 h; series mostly up to 28.7 µM
In short: as §1

CP247 = test: as above; details: P. falciparum in erythrocytes, SYBR Green DNA, 72 h; series mostly up to 28.7 µM
In short: as §1

CP256 = test: as above; details: P. falciparum in erythrocytes, SYBR Green DNA, 72 h; series mostly up to 28.7 µM
In short: as §1

CP260 = test: as above; details: P. falciparum in erythrocytes, SYBR Green DNA, 72 h; series mostly up to 28.7 µM
In short: as §1

CP325 = test: as above; details: P. falciparum in erythrocytes, SYBR Green DNA, 72 h; series mostly up to 28.7 µM
In short: as §1

CP335 = test: as above; details: P. falciparum in erythrocytes, SYBR Green DNA, 72 h; series mostly up to 28.7 µM
In short: as §1

DIV17 = test: as above; details: P. falciparum in erythrocytes, SYBR Green DNA, 72 h; series mostly up to 28.7 µM
In short: as §1

Dd2 = test: as above; details: P. falciparum in erythrocytes, SYBR Green DNA, 72 h; series mostly up to 28.7 µM
In short: as §1

FAB9 = test: as above; details: P. falciparum in erythrocytes, SYBR Green DNA, 72 h; series mostly up to 28.7 µM
In short: as §1

HB3 = test: as above; details: P. falciparum in erythrocytes, SYBR Green DNA, 72 h; series mostly up to 28.7 µM
In short: as §1

ICS = test: as above; details: P. falciparum in erythrocytes, SYBR Green DNA, 72 h; series mostly up to 28.7 µM
In short: as §1

PC15 = test: as above; details: P. falciparum in erythrocytes, SYBR Green DNA, 72 h; series mostly up to 28.7 µM
In short: as §1

PC26 = test: as above; details: P. falciparum in erythrocytes, SYBR Green DNA, 72 h; series mostly up to 28.7 µM
In short: as §1

PC49 = test: as above; details: P. falciparum in erythrocytes, SYBR Green DNA, 72 h; series mostly up to 28.7 µM
In short: as §1

W2 = test: as above; details: P. falciparum in erythrocytes, SYBR Green DNA, 72 h; series mostly up to 28.7 µM
In short: as §1

ATS189 = test: as above; details: P. falciparum in erythrocytes, SYBR Green DNA, 72 h; series mostly up to 28.7 µM
In short: as §1

ATS95 = test: as above; details: P. falciparum in erythrocytes, SYBR Green DNA, 72 h; series mostly up to 28.7 µM
In short: as §1

C2A = test: as above; details: P. falciparum in erythrocytes, SYBR Green DNA, 72 h; series mostly up to 28.7 µM
In short: as §1

CP185 = test: as above; details: P. falciparum in erythrocytes, SYBR Green DNA, 72 h; series mostly up to 28.7 µM
In short: as §1

CP192 = test: as above; details: P. falciparum in erythrocytes, SYBR Green DNA, 72 h; series mostly up to 28.7 µM
In short: as §1

CP201 = test: as above; details: P. falciparum in erythrocytes, SYBR Green DNA, 72 h; series mostly up to 28.7 µM
In short: as §1

CP211 = test: as above; details: P. falciparum in erythrocytes, SYBR Green DNA, 72 h; series mostly up to 28.7 µM
In short: as §1

CP217 = test: as above; details: P. falciparum in erythrocytes, SYBR Green DNA, 72 h; series mostly up to 28.7 µM
In short: as §1

CP250 = test: as above; details: P. falciparum in erythrocytes, SYBR Green DNA, 72 h; series mostly up to 28.7 µM
In short: as §1

CP252 = test: as above; details: P. falciparum in erythrocytes, SYBR Green DNA, 72 h; series mostly up to 28.7 µM
In short: as §1

CP265 = test: as above; details: P. falciparum in erythrocytes, SYBR Green DNA, 72 h; series mostly up to 28.7 µM
In short: as §1

CP266 = test: as above; details: P. falciparum in erythrocytes, SYBR Green DNA, 72 h; series mostly up to 28.7 µM
In short: as §1

CP268 = test: as above; details: P. falciparum in erythrocytes, SYBR Green DNA, 72 h; series mostly up to 28.7 µM
In short: as §1

CP269 = test: as above; details: P. falciparum in erythrocytes, SYBR Green DNA, 72 h; series mostly up to 28.7 µM
In short: as §1

CP291 = test: as above; details: P. falciparum in erythrocytes, SYBR Green DNA, 72 h; series mostly up to 28.7 µM
In short: as §1

CP297 = test: as above; details: P. falciparum in erythrocytes, SYBR Green DNA, 72 h; series mostly up to 28.7 µM
In short: as §1

CP315 = test: as above; details: P. falciparum in erythrocytes, SYBR Green DNA, 72 h; series mostly up to 28.7 µM
In short: as §1

CP329 = test: as above; details: P. falciparum in erythrocytes, SYBR Green DNA, 72 h; series mostly up to 28.7 µM
In short: as §1

DFO2036 = test: as above; details: P. falciparum in erythrocytes, SYBR Green DNA, 72 h; series mostly up to 28.7 µM
In short: as §1

JCK = test: as above; details: P. falciparum in erythrocytes, SYBR Green DNA, 72 h; series mostly up to 28.7 µM
In short: as §1

N140 = test: as above; details: P. falciparum in erythrocytes, SYBR Green DNA, 72 h; series mostly up to 28.7 µM
In short: as §1

P93_24 = test: as above; details: P. falciparum in erythrocytes, SYBR Green DNA, 72 h; series mostly up to 28.7 µM
In short: as §1

P94_40 = test: as above; details: P. falciparum in erythrocytes, SYBR Green DNA, 72 h; series mostly up to 28.7 µM
In short: as §1

SC27B = test: as above; details: P. falciparum in erythrocytes, SYBR Green DNA, 72 h; series mostly up to 28.7 µM
In short: as §1

TAB113 = test: as above; details: P. falciparum in erythrocytes, SYBR Green DNA, 72 h; series mostly up to 28.7 µM
In short: as §1

TAB165 = test: as above; details: P. falciparum in erythrocytes, SYBR Green DNA, 72 h; series mostly up to 28.7 µM
In short: as §1

O=C1CC2OCC=C3CN4CC[C@]56c7ccccc7N1C5C2[C@H]3C[C@H]46 (stereo partly drawn)
inactive: outcome [1] | Potency [2] | Potency [3] | Potency [4] | activity, negative = inhibition [5] -18.7% | Potency (3D7) | Potency (CP191) | Potency (CP247) | Potency (DIV17) | Potency (FAB9) | Potency (HB3) | Potency (ICS) | Potency (PC15) | Potency (PC26) | Potency (PC49)
active: Potency (7G8) 11.2 µM | Potency (AA1029) 10 µM | Potency (CP237) 5.01 µM | Potency (CP238) 10 µM | Potency (CP256) 8.91 µM | Potency (CP260) 11.2 µM | Potency (CP325) 13.5 µM | Potency (CP335) 5.36 µM | Potency (Dd2) 11.2 µM | Potency (W2) 3.38 µM

O=C1CC2OCC=C3CN4CCC56c7ccccc7N1C5[C@H]2[C@H]3C[C@H]46 (stereo partly drawn) (tested in a mixture with another compound)
inactive: outcome [1] | Potency [2] | Potency [3] | Potency [4] | Potency (ATS189) | Potency (ATS95) | Potency (C2A) | Potency (CP185) | Potency (CP191) | Potency (CP192) | Potency (CP201) | Potency (CP211) | Potency (CP217) | Potency (CP237) | Potency (CP238) | Potency (CP247) | Potency (CP250) | Potency (CP252) | Potency (CP256) | Potency (CP265) | Potency (CP266) | Potency (CP268) | Potency (CP269) | Potency (CP291) | Potency (CP297) | Potency (CP315) | Potency (CP325) | Potency (CP329) | Potency (CP335) | Potency (DFO2036) | Potency (JCK) | Potency (N140) | Potency (P93_24) | Potency (P94_40) | Potency (PC15) | Potency (SC27B) | Potency (TAB113) | Potency (TAB165)

Source: PubChem BioAssay (NCATS)
